Test [1] in a line: Viability qHTS for spleen associated tyrosine kinase inhibitor (SYKi) naive MV4-11 cells (AID 1963823). Note: nearly all actives have a fitted effect of over 40% in size. Summed up: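 Viability of MV4-11 AML cells lacking prior SYK inhibitor exposure is scored by CellTiter-Glo luminescence following 72 hr compound incubation at 37 C, 5% CO2, seeded at 500 cells per well.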
Test [2] in a line: Viability qHTS for spleen associated tyrosine kinase inhibitor (SYKi) drug resistant MV4-11 cells (AID 1963824). Note: nearly all actives have a fitted effect of over 35% in size. Summed up:
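SYK-inhibitor-resistant MV4-11 AML cells were seeded at 500 per well onto compound and cultured 72 hours (37 °C, 5% CO2). CellTiter-Glo was then added, and after 10 min at room temperature, luminescence gave viability.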

The nature of test [3]: Cellular viability qHTS for adrenocortical cancer (ACC) cell line SW-13 (AID 1963989).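 For activity (max response): cells grown in serum-free medium with ITS supplement; % is set by controls: 0 for no effect and ±100 for the full control effect.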 Note: nearly all actives have a fitted effect of over 65% in size. Particulars: SW-13 ACC cells viability, CellTiter-Glo, 48 h; activity (max response): stronger effect = lower value. Summed up:
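Luminescent ATP read-out (CellTiter-Glo, 20 min at room temperature) measured metabolically competent SW-13 cells after 48 h compound treatment. Final concentrations spanned up to 46 uM; bortezomib served as positive control.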
In general terms: qHTS replaces the single test concentration by a dilution series.

Test [4] in a line: Cellular viability qHTS for adrenocortical cancer (ACC) cell line NCI-H295R (AID 1963990). Note: nearly all actives have a fitted effect of over 60% in size. Put shortly: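 IC50 and maximal efficacy derive from four-parameter logistic modelling of titration curves, with reads scaled between DMSO-only wells (0%) and doxorubicin hydrochloride (100% inhibition). Compounds spanned up to 46 uM over 48 h.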

“And” between values parts separate entries of the source, which are not always exact repeats. Identical values can stand only once. Records with an inconclusive call do not appear. More than one record can exist for a structure, and the calls need not agree. The source made the active and inactive calls. Calls come from the whole dose curve; as a rule, active = well fitted curve in the direction sought with a large enough effect; inconclusive = small, poorly fitted or top-dose-only effect, or another doubt; inactive = no such curve, though single readings can be large; an effect the other way counts as inactive or inconclusive.
Potency is the fitted concentration of half-maximal effect.

On to `Cc1c(CN2CCC(Nc3ncnc4sc(CC(F)(F)F)cc34)CC2)ccc2c1cc(C#N)n2Cc1cn[nH]c1`, for which the Potency in test [1] was 0.525 µM (active); in test [2], 0.468 µM (active); in test [3], 4.47 µM (active); in test [4] it was 6.31 µM (active).
With `CC(C)N(CCCNC(=O)Nc1ccc(C(C)(C)C)cc1)C[C@H]1O[C@@H](n2cc(Br)c3c(N)ncnc32)[C@H](O)[C@@H]1O`, the Potency is 4.68 µM (active) in test [1]; 18.4 µM (active) and 7.42 µM (active) in test [2]; 28.2 µM (active) in test [3]; 25.1 µM (active) in test [4].
For the molecule `CC(=O)N[C@H]1[C@H](O[C@@H]2c3ccc(c(Cl)c3)Oc3cc4cc(c3O[C@@H]3O[C@H](CO)[C@@H](O)[C@H](O)[C@H]3NC(=O)CCCCCCCC(C)C)Oc3ccc(cc3Cl)C[C@H]3NC(=O)[C@H](N)c5ccc(O)c(c5)Oc5cc(O)cc(c5)[C@H](NC3=O)C(=O)N[C@H]4C(=O)N[C@H]3C(=O)N[C@@H]2C(=O)N[C@@H](C(=O)O)c2cc(O)cc(O[C@H]4O[C@H](CO)[C@@H](O)[C@H](O)[C@@H]4O)c2-c2cc3ccc2O)O[C@H](CO)[C@@H](O)[C@@H]1O`, the Potency entry in test [1], in test [2] and in test [4] was “inactive” each time. For the same molecule, the activity (max response) in test [3] was 11.6% (inactive).
Consider `C[C@H](CCC(=O)O)[C@H]1CC[C@H]2[C@@H]3C(=O)C[C@@H]4CC(=O)CC[C@]4(C)[C@H]3CC(=O)[C@]12C`, for which the Potency result in test [1], in test [2] and in test [4] was “inactive” throughout. The activity (max response) in test [3] was 15.5% (inactive).
Turning to `COc1cccc2c1C(=O)c1c(O)c3c(c(O)c1C2=O)C[C@@](O)(C(=O)CO)C[C@@H]3O[C@H]1C[C@H](N)[C@H](O[C@@H]2CCCCO2)[C@H](C)O1`, the Potency in test [1] was 0.75 µM (active); in test [2], 3.35 µM (active); in test [3], 0.731 µM (active); in test [4], 3.66 µM (active).
Take `C[C@]12CCC(=O)C=C1CC[C@@H]1[C@@H]2[C@@H](O)C[C@@]2(C)[C@H]1CC[C@]2(O)C(=O)COC(=O)CCC(=O)O`: the Potency entry in test [1], in test [2] and in test [4] was “inactive” throughout. Besides, the activity (max response) in test [3] is 3.9% (inactive).
As for `CC(C)(O)[C@H]1CC[C@@](C)([C@H]2[C@@H](O)C[C@@]3(C)[C@@H]4C[C@H](O[C@@H]5O[C@H](CO)[C@@H](O)[C@H](O)[C@H]5O)[C@H]5C(C)(C)[C@@H](O[C@@H]6OC[C@@H](O)[C@H](O)[C@H]6O)CC[C@@]56C[C@@]46CC[C@]23C)O1`, the Potency entry in test [1], in test [2] and in test [4] was “inactive” each time. Moreover, the activity (max response) in test [3] was 1.01% (inactive).
Regarding `CN1CCN(c2ccc3nc(-c4cc(C(C)(C)C)c(OCCCC(=O)NCCCN=[N+]=[N-])c(C(C)(C)C)c4)[nH]c3c2)CC1`, the Potency is 5.25 µM (active) in test [1], 5.25 µM (active) in test [2], 3.98 µM (active) in test [3] and 3.16 µM (active) in test [4].
For the molecule `O=C(CCCCCCNC(=O)c1cnc(N(c2ccccc2)c2ccccc2Cl)nc1)NO`, the Potency in test [1] was 3.32 µM (active); in test [2] it was 2.63 µM (active); in test [3] it was 14.1 µM (active); in test [4], 11.2 µM (active).
In the case of `O=C(O)CCc1nc(-c2ccccc2)c(-c2ccccc2)o1`, the Potency result in test [1], in test [2] and in test [4] was “inactive” each time. For the same molecule, the activity (max response) in test [3] was -11.2% (inactive).
Turning to `COc1ccc(S(=O)(=O)Nc2cc(-c3csc(C#N)c3)ccc2C)cc1`, the Potency in test [1] is 0.0833 µM (active); in test [2], 0.0934 µM (active); in test [3] it was 0.0631 µM (active); in test [4], 0.0794 µM (active).
Consider `Cn1cc[nH]c1=S`, for which the Potency result in test [1], in test [2] and in test [4] was “inactive” throughout. In addition, the activity (max response) in test [3] is 12% (inactive).
For the molecule `NS(=O)(=O)c1cc2c(cc1C(F)(F)F)NCNS2(=O)=O`, the Potency result in test [1], in test [2] and in test [4] was “inactive” each time. The activity (max response) in test [3] was -4.83% (inactive).
On to `CC(C)c1cc(CNc2nc(Nc3cc(C4CC4)[nH]n3)cc(N3CCN(C)CC3)n2)on1`, for which the Potency in test [1] was 0.0259 µM (active); in test [2], 0.0231 µM (active); in test [3], 3.98 µM (active); in test [4], 1.58 µM (active).
Turning to `O=C(O)CCC(=O)Nc1ccc(S(=O)(=O)Nc2nccs2)cc1`, the Potency entry in test [1], in test [2] and in test [4] was “inactive” in each case. For the same molecule, the activity (max response) in test [3] is -7.1% (inactive).
Regarding `CC(=O)N(CC(O)CO)c1c(I)c(C(=O)NCCO)c(I)c(C(=O)NCC(O)CO)c1I` (configuration not stated), the Potency result in test [1], in test [2] and in test [4] was “inactive” each time. The activity (max response) in test [3] is 7.39% (inactive).
`C[C@H]1O[C@H](O[C@H]2[C@H](O)[C@@H](O)[C@@H](O[C@H]3[C@H](O)[C@@H](O)C(O)O[C@@H]3CO)O[C@@H]2CO)[C@H](O)[C@@H](O)[C@@H]1N[C@H]1C=C(CO)[C@@H](O)[C@H](O)[C@H]1O` (some centres not stated): the Potency result in test [1], in test [2] and in test [4] was “inactive” in each case. Also, the activity (max response) in test [3] was -4.82% (inactive).
With `CCN(CC)CCOC(=O)C1(c2ccccc2)CCCC1`, the Potency result in test [1], in test [2] and in test [4] was “inactive” each time. Moreover, the activity (max response) in test [3] was 8.5% (inactive).
As for `Cc1cccc(C)c1NC(=O)CN(CC(=O)O)CC(=O)O`, the Potency entry in test [1], in test [2] and in test [4] was “inactive” throughout. The activity (max response) in test [3] was 9.48% (inactive).
On to `C=CC(=O)Nc1cccc(Oc2nc(Nc3ccc(N4CCN(C)CC4)cc3)nc3ccsc23)c1`, for which the Potency in test [1] is 2.63 µM (active); in test [2], 3.32 µM (active); in test [3] it was 3.16 µM (active); in test [4], 5.01 µM (active).
With `CC(C)(C)Sc1c(CC(C)(C)C(=O)O)n(Cc2ccc(Cl)cc2)c2ccc(OCc3ccc4ccccc4n3)cc12`, the Potency entry in test [1] was “inactive and 16.6 µM (active)”; in test [2] it was “inactive and 11.8 µM (active)”. For the same molecule, the activity (max response) in test [3] is 0.331% (inactive). In test [4], the Potency result is “inactive”.
On to `O=C(O)c1cc(-c2ccccc2)nc2ccccc12`, for which the Potency result in test [1], in test [2] and in test [4] was “inactive” in each case. Also, the activity (max response) in test [3] was 10.7% (inactive).
`C=CC(=O)N1CCC[C@H](n2c(=O)n(-c3ccc(Oc4ccccc4)cc3)c3c(N)ncnc32)C1`: the Potency was 1.05 µM (active) in test [1], 1.66 µM (active) in test [2], 3.98 µM (active) in test [3] and 8.91 µM (active) in test [4].

These data come from PubChem BioAssay (NCATS).
